Compounds with a hit are over-represented: about 2.4% of the library has one in this group of screens.
D2 PAM-1 – positive allosteric modulators of human D2 dopamine receptor; HEK293 T-REx D2, calcium flux, EC20 dopamine potentiation; potentiation, % at 10 µM; 340,000 tested, 0.34% active;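 active = potentiation over 3 SD above the plate norm, cut at about 30% in these data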; also: 0% is about no effect
Target sequence (P14416 whole entry, looked up): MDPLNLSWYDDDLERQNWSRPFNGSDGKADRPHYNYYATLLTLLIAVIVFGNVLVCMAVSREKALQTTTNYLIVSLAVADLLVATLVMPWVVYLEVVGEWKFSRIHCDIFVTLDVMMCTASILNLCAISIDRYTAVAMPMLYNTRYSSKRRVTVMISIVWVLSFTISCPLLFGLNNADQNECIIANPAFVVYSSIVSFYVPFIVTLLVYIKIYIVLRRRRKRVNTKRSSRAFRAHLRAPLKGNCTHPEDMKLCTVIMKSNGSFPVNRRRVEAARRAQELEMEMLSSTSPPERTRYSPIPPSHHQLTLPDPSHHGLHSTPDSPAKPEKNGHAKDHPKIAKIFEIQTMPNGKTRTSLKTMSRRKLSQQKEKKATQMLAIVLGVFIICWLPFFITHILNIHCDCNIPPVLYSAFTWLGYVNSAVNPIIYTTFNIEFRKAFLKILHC
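Cells plated with tetracycline inducer and held overnight at 30 C; calcium dye loaded 30–90 min at room temperature; baseline taken, compound added and read 180 s; EC20 dopamine then added and read 180 s.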
D2 ag-1 – activates the human D2 dopamine receptor; P14416; HEK293 T-REx D2 cells, calcium flux agonist mode; activation, % at 2 µM; 340,000 tested, 0.53% active; AID 485358;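 active = activation over 3 SD above normal in the single-dose calcium agonist read, cut at about 30% in these data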; also: 0% is about no effect
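Agonism scored from kinetic calcium signal (1 read/sec, 180 s) following compound pin transfer, after a 10 s baseline. Cells: HEK293 Trex line expressing inducible D2 receptor coupled to calcium, dye-loaded after overnight culture at 30 C.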
D2 ag-2 – human D2 receptor agonism in beta-arrestin assay; 360,000 tested, 0.084% active; activation, % (test concentration not listed); DiscoveRx PathHunter D2 beta-arrestin, luminescence, 90 min; 100% = 57 uM dopamine signal; in the data active = activation above about 40%; inconclusive = between about 15% and that limit
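DiscoveRx PathHunter D2 beta-arrestin cells (2,100/well) attached overnight, then compound-stimulated 90 min at 37 C in HBSS/10 mM HEPES/0.1% Tween-20 buffer; beta-galactosidase complementation read by luminescence after 1 h at ambient temperature. Dopamine 57 uM final (EC100) as control.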
D2 antagonist – D2 dopamine receptor (human) antagonism; 340,000 tested, 2% active; inhibition, % at 10 µM; P14416; AID 485344; HEK293 TREx D2 cells, calcium flux, dopamine EC80; in the data active = inhibition above about 30%; inactive = below that, where a call was filed; also: 0% is about no effect
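Calcium mobilization kinetics were recorded at 1 s intervals in tetracycline-induced HEK293 T-REx D2 cells, first for 180 s after compound addition and then 180 s after EC80 dopamine.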
D2 PAM-2 – potentiates the human D2 dopamine receptor allosterically | P14416 | DiscoveRx D2 beta-arrestin cells, luminescence, 90 min; 100% = 57 uM dopamine signal | potentiation, % (test concentration not listed) | 360,000 tested, 0.23% active; in the data active = potentiation above about 50%; inconclusive = mostly about 30% to 49%
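PathHunter beta-arrestin assay in DiscoveRx D2 cells. Compounds were added with an EC20 of dopamine (50 nM final) for 90 min at 37 deg C. Luminescence was read 1 h after detection reagent, with 57 uM dopamine as the EC100 control.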
Starred values were filed as active, the others as inactive; ? = inconclusive; . = not tested or not shown.

SMILES	D2 PAM-1	D2 ag-1	D2 ag-2	D2 antagonist	D2 PAM-2
O=c1[nH]c2ccccc2n1C1CCN(C(c2ccccc2OC(F)(F)F)c2nnnn2-c2ccc3c(c2)OCCO3)CC1 (stereo not given)	.	.	10.0	.	61.2*
Oc1cc2c(cc1CN1CCN(c3ccc(F)cc3)CC1)OCO2	-20.7	0.8	-0.8	57.8*	-23.2
CN1C(=O)CN=C(c2ccc[nH]2)c2cc(Cl)ccc21 (tested in a mixture with another compound)	.	.	-1.8	.	-7.3
O=c1c2ccccc2nc(/C=C/c2ccc(F)cc2)n1-c1ccccn1	7.1	0.3	-4.3	-16.7	-4.2
CNCCc1c[nH]c2ccc(O)cc12	.	.	55.3*	.	?
Cc1cc(O)c(CN2CCN(c3ccccc3)CC2)cc1C	-34.0	6.2	-1.9	49.3*	-30.6
COC(=O)C1=C(c2cccc(OC)c2OC)C[C@@H]2CC[C@H]1N2C(=O)NCCS(C)=O (stereo not given in full)	.	.	1.9	.	-0.8
CSCCC(c1nnnn1-c1ccc2c(c1)OCCO2)N1CCC(n2c(=O)[nH]c3ccccc32)CC1 (stereo not given)	.	.	3.7	.	65.0*
O=C(CCCN1CCC(n2c(=O)[nH]c3ccccc32)CC1)c1ccc(F)cc1	-14.1	0.0	1.2	76.6*	-27.1
Cc1ccc(C2=NN(CCC(=O)N3CCC4(CC3)OCCO4)C(=O)CC2)cc1	.	.	-0.1	.	1.1
Fc1ccc(C(OCCN2CCCC2)c2ccc(F)cc2)cc1	-23.3	0.7	-5.3	13.1	-40.9
c1ccc(CCCN2CCN(CCOC(c3ccccc3)c3ccccc3)CC2)cc1	.	.	3.5	.	-25.9
CN1CC[C@]2(c3cccc(O)c3)Cc3nc4ccccc4cc3C[C@H]2C1	-7.4	-1.1	.	40.5*	.
O=C(c1cnn2c(C(F)(F)F)cc(-c3ccccc3)nc12)N1CCC2(CC1)OCCO2	1.6	-0.1	0.4	13.8	-8.0
CC(C)NC(C)C(=O)c1ccc2ccccc2c1 (stereo not given)	18.7	-0.9	-12.3	46.0*	-19.7
CC/C(=N\Nc1cccc2ccccc12)c1c(O)[nH]c(=O)[nH]c1=O	7.7	0.6	?	-5.8	54.6*
CCCCCCN1CCN(c2ccc(Cl)cc2)CC1	-27.1	0.1	4.6	50.9*	-23.0
CCc1nn(CC(=O)N2CCC3(CC2)OCCO3)c(=O)c2cc3ccccc3n12	-12.1	31.8*	2.8	-5.0	-1.6
Cc1ccc(O)c(CN2CCN(c3ccccc3)CC2)c1	-23.5	4.7	-3.2	38.4*	-42.8
Cn1cc(C(=O)OCC(=O)NC2CCCCC2)c2ccccc21	3.2	0.4	-6.1	39.1*	-1.4
CNc1cc(N2CCN(C)CC2)ccc1[N+](=O)[O-]	-2.0	-1.1	-2.3	-20.0	-12.4
CN1CC[C@@]23CCCC[C@@H]2[C@@H]1Cc1ccc(O)cc13	.	.	-5.5	.	1.6
CCCCOCCCn1c(N)c(C(=O)OC(C)COC)c2nc3ccccc3nc21 (stereo not given)	-2.3	-2.2	-8.1	-13.1	-28.7
CC(=O)NC1CC2CCC(C1)N2 (stereo not given)	36.2*	0.4	-0.2	12.1	-12.8
CCCCN(Cc1ccccc1)C1CCN(CCc2ccccc2)CC1	-21.4	-1.3	-4.9	55.8*	-10.6
SMILES	D2 PAM-1	D2 ag-1	D2 ag-2	D2 antagonist	D2 PAM-2
COc1cccc(CN2CCN(c3ccc(F)cc3)CC2)c1OC	.	.	-0.6	.	-28.3
O=c1c2ccccc2nc(-c2ccco2)n1-c1nccs1	0.0	1.0	-3.3	30.2*	-5.0
CC(C)N1CC=C(c2c[nH]c3ccccc23)CC1	.	.	-1.2	.	-39.0
CC1=CC(O)C(O)C2(C)C1CC1OC(=O)CC3C(C)C(O)C(=O)C2C13CO (stereo not given)	.	.	-1.5	.	-18.1
Clc1ccc(CCNCc2ccncc2)c(Cl)c1	-12.5	2.4	6.5	-15.3	-10.5
Nc1ccc2ccc3cccc[n+]3c2c1	2.7	31.1*	-0.9	1.4	4.2
CC12CN3CN(C1)CC(C)(C3)C2=NO	7.7	0.0	0.1	-2.4	-8.4
Cc1nc2ccc(Br)cc2c(=O)n1-c1ccc([N+](=O)[O-])c(C(F)(F)F)c1	7.8	-0.2	0.3	-0.1	-1.4
COc1cccc(C(c2nnnn2-c2ccc3c(c2)OCCO3)N2CCC(n3c(=O)[nH]c4ccccc43)CC2)c1OC (stereo not given)	.	.	3.7	.	?
CC12CCC3C(CCC4(O)CC(O)CCC34C=NO)C1(O)CCC2C1=COC(=O)C1 (stereo not given)	.	.	1.9	.	5.3
COc1ccc(C[C@@H]2c3cc(O)c(OC)cc3CCN2C)cc1O	-17.7	0.1	-1.2	51.9*	-26.4
O=C1c2ccccc2C(=O)N1Cc1nc2ccccc2c(=O)n1-c1ccccn1	5.3	0.5	1.9	31.2*	1.6
CC1(C)CSC(Nc2ccc(F)c(Cl)c2)=N1	31.9*	0.4	-1.0	12.5	13.4
O=Cc1c(C(=O)O)n(Cc2ccc(Cl)cc2)c2ccccc12	-6.6	30.5*	-0.5	4.6	-11.2
CC1(C)OC(c2ccccc2)=C/C(=C/C=C2C(=O)NC(=S)NC2=O)O1	1.1	9.3	9.5	63.0*	4.0
Cc1cccc(CN2CCN(Cc3ccc(Cl)cc3)CC2)c1	10.8	-0.6	-3.9	3.6	-46.8
Cc1cc(NCCN)nc2ccccc12	-20.9	2.6	-5.7	57.8*	-20.3
C/C(=N/OC(=O)N(C)C)c1ncc(C(F)(F)F)cc1N1CCOCC1	3.5	-1.0	-3.8	-6.5	-7.9
CCCN1CCC[C@@H]2Cc3nc(N)ncc3C[C@H]21	.	.	125.6*	.	116.6*
CC(=O)O[C@@]12CO[C@@H]1C[C@H](OC1OCC(O)C(O)C1O)[C@@]1(C)C(=O)[C@H](O)C3=C(C)[C@@H](OC(=O)[C@H](O)[C@@H](NC(=O)c4ccccc4)c4ccccc4)C[C@@](O)([C@@H](OC(=O)c4ccccc4)C12)C3(C)C (stereo not given in full)	6.8	-0.1	8.2	37.5*	4.7
CCN(CCNc1ccc([N+](=O)[O-])c2cccnc12)S(=O)(=O)c1ccccc1	-6.3	-1.0	4.5	1.8	-4.9
NCCc1c[nH]c2ccc(C(N)=O)cc12	-7.6	3.2	-6.1	10.6	-1.5
NCCc1c[nH]c2ccc(F)cc12	-28.1	5.4	.	94.7*	.
O=c1[nH]c(=O)n(-c2ccc(F)cc2)c(O)c1/C=C1\C=Nc2ccccc21	12.2	-0.4	1.0	-19.6	-5.7
CCN(CC)P(=O)(c1n(CC)cc[n+]1CC)N(CC)CC	31.5*	-0.2	-3.9	-16.7	-1.3
COc1ccc(CC2c3cc(OC)c(OC)cc3CCN2C)cc1OC (stereo not given)	.	.	6.1	.	-5.9
COc1cc2c(cc1O)[C@@H]1Cc3ccc(OC)c(O)c3CN1CC2	-11.6	-0.9	9.0	75.2*	-4.6
CC(=O)N1CN(C(C)=O)CN(C(C)=O)C1	9.1	-1.5	2.0	-20.2	-3.6
C1=C(c2c[nH]c3ccccc23)CCNC1	-16.1	1.6	.	41.9*	.
COCCCn1c(N)c(C(=O)OC(C)COC)c2nc3ccccc3nc21 (stereo not given)	-2.4	-0.8	-3.6	42.5*	-10.5

Compound activity as filed in PubChem.
